# Compound activity as filed in PubChem.
# In the library only some 2.7% were active in any assay of this set; here they are far more common.
# ATXN2 expr inh – Primary qHTS for Inhibitors of ATXN expression; HEK-293 ATXN2-luciferase reporter, luminescence, 24 h; Potency, µM (series often up to 57 µM), without a hit: at the highest dose activity change, negative = inhibition, usual class: inhibitors; hit rate 0.72% among 360,000; AID 1745845, 2022; also: % is scaled to controls: 0 for no effect and ±100 for the full control effect; nearly all actives have a fitted effect of over 55% in size
#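 ATXN2-luciferase reporter cells (luciferase flanked by upstream and downstream ATXN2 gene portions) were treated 24 h at 37 °C with compounds at up to 57 uM. SteadyGlo luminescence gave expression; GF-AFC fluorescence gave viability.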
# 12-LOX inh – Primary qHTS assay for inhibitors of human arachidonate 12S-lipoxygenase (ALOX12): Round 2; purified 12hLO, xylenol orange hydroperoxide absorbance; AID 1671190, 2021; hit rate 1.1% among 580,000; Potency, µM (top dose mostly 108 µM), without a hit: at the highest dose activity change, negative = inhibition, hits mostly inhibitors; also: % is scaled to controls: 0 for no effect and ±100 for the full control effect
# Target sequence (P18054 whole entry, looked up): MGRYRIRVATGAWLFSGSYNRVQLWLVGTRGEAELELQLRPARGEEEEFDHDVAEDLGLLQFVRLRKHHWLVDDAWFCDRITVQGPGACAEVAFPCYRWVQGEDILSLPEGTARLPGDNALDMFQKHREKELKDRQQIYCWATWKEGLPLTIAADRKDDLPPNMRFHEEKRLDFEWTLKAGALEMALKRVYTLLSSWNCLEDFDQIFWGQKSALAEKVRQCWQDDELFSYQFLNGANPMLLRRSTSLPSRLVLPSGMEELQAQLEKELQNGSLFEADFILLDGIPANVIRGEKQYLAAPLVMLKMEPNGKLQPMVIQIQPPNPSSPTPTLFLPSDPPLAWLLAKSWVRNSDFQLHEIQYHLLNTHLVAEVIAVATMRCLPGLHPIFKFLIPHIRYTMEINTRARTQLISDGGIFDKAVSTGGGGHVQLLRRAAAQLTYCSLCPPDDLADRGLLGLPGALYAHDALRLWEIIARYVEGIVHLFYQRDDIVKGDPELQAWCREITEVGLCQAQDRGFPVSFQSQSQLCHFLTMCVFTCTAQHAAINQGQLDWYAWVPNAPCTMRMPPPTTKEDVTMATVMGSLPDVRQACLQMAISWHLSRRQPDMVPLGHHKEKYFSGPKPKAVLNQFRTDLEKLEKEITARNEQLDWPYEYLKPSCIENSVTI
#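 Hydroperoxide product was detected by ferrous iron/xylenol orange as the 573 to 405 nm absorbance ratio. Arachidonic acid at 40 uM (final) was turned over for 30 min at room temperature by 150 nM human 12hLO, pH 7.0 Hepes buffer, after 15 min compound preincubation.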
# ATXN viability – Viability Counterscreen for Primary qHTS for Inhibitors of ATXN expression; hit rate 0.49% among 400,000; S2 cells (HEK-293 line with an ATXN2-luciferase reporter) viability, CellTiter-Fluor protease fluorescence, 24 h; Potency, µM (series often up to 56.7 µM), most hits filed as cytotoxic; AID 651635, 2014; also: nearly all actives have a fitted effect of over 40% in size
# HepG2 tox-1 – qHTS for Inhibitors of TGF-b: Cytotox Counterscreen | HepG2 CAGA-GFP viability, ATP luminescence, 18 h | Potency, µM (doses to about 46.1 µM), for inactives: top-dose activity change, negative = cytotoxicity, most hits filed as cytotoxic | hit rate 0.76% among 410,000
#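 CellTiter-Glo luminescence gave cytotoxicity after 18 hours at 37 degrees C. The cells were HepG2 CAGA-GFP in 1% FBS DMEM, stimulated with 500 pg/mL TGF-beta after compound addition. %Activity was normalised to no-cell wells (complete cell-killing) and DMSO (no toxicity), and curves were fitted and classified.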
# TGFb SMAD3 inh – qHTS for Inhibitors of TGF-b. HepG2 CAGA-GFP TGF-b/SMAD3 reporter, GFP fluorescence, 18 h; TGF-beta stimulated, 500 pg/mL final. Potency, µM (top dose mostly 46.1 µM), inactives show at the top dose activity, negative = inhibition, actives largely listed as inhibitors. hit rate 1.2% among 410,000. AID 588855, 2011; also: % is scaled to controls: 0 for no effect and ±100 for the full control effect; nearly all actives have a fitted effect of over 65% in size
#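 Inhibition of TGF-beta-driven CAGA-GFP reporter expression in HEPG2 cells is measured by cellular GFP fluorescence after 18 h stimulation with 500 pg/mL recombinant TGF-beta in 1% FBS medium at 37 degrees C.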
# TGFb CAGA inh – qHTS for Inhibitors of TGF-b: Confirmation of Cherry Picks | hit rate 63% among 1,600 | Potency, µM (doses to about 46.1 µM), for the others: top-dose activity, negative = inhibition, hits mostly inhibitors | HepG2 CAGA-GFP TGF-b reporter, GFP fluorescence, 18 h; cells stimulated with TGF-beta, 500 pg/mL | shares compounds with TGFb SMAD3 inh | AID 720534, 2013; also: % is scaled to controls: 0 for no effect and ±100 for the full control effect; nearly all actives have a fitted effect of over 65% in size
# HepG2 tox-2 – qHTS for Inhibitors of TGF-b: Cytotox Counterscreen for Cherry Picks; shares compounds with TGFb SMAD3 inh; HepG2 CAGA-GFP viability, ATP luminescence, 18 h; cells stimulated with TGF-beta, 500 pg/mL; Potency, µM (top dose mostly 46.1 µM), without a hit: at the top dose activity, negative = cytotoxicity, actives largely listed as inhibitors; hit rate 27% among 1,600; AID 720535, 2013; also: % is scaled to controls: 0 for no effect and ±100 for the full control effect; nearly all actives have a fitted effect of over 70% in size
# CCL64 TGFb inh – qHTS for Inhibitors of TGF-b: CCL64 Cells Orthogonal Assay for Cherry Picks; CCL64 CAGA-GFP reporter, TGF-b stimulated, GFP fluorescence, 18 h; hit rate 41% among 1,600; Potency, µM (top dose mostly 46.1 µM), without a hit: top-dose activity, negative = inhibition, actives largely listed as inhibitors; AID 720536, 2013; shares compounds with TGFb SMAD3 inh; also: nearly all actives have a fitted effect of over 65% in size
# COP TGFb inh – qHTS for Inhibitors of TGF-b: Hit Validation in HepG2 Cells using COP promoter. HepG2 COP-GFP TGF-b reporter, GFP fluorescence, 18 h; cells stimulated by added recombinant TGF-beta. AID 720537, 2013. shares compounds with TGFb SMAD3 inh. hit rate 3% among 1,600. Potency, µM (top dose mostly 46.1 µM), inactives show at the highest dose activity, negative = inhibition, hits mostly inhibitors; also: nearly all actives have a fitted effect of over 70% in size
# * = called active by the depositor; i = inactive; u = inconclusive; x = no result shown; [ ] = another dose, or the depositor's remark. Calls follow the shape of the dose curve; as a rule, active = well fitted curve in the direction sought with a large enough effect; inconclusive = small, poorly fitted or top-dose-only effect, or another doubt; inactive = no such curve, though single readings can be large; an effect the other way counts as inactive or inconclusive. Potency is read from the fitted curve at half-maximal effect.
SMILES,ATXN2 expr inh,12-LOX inh,ATXN viability,HepG2 tox-1,TGFb SMAD3 inh,TGFb CAGA inh,HepG2 tox-2,CCL64 TGFb inh,COP TGFb inh
Clc1cccc(N2Cc3cc(-c4ccccc4)ccc3-n3nncc3C2)c1,22µM*,-55%,x,8.9µM*,7.9µM*,21µM*,u,6.5µM*,32%
COc1cc2c(cc1OCc1ccccc1)N(C(=O)CC1CC1)CC21CCN(C)CC1,x,4%[176 µM],x,x,x,x,x,x,x
COc1cc(O)c2c(c1)/C=C/C[C@H](O)[C@H](O)C(=O)CCC[C@H](C)OC2=O,2%,1%,i,-5%,2µM*,8.2µM*,-12%,7.3µM*,u
CCCCN=C[C@]12CCC(O)CC1(O)CCC1[C@@H]2CC[C@]2(C)[C@H](C3C=CC(=O)O3)CCC12O (stereo partly drawn),u,12%,i,-68%,3.5µM*,u,1.2µM*,1.5µM*,41%
Fc1cccc(-c2ccc3c(c2)CN(C(=S)NCCc2ccccc2)Cc2cnnn2-3)c1,-31%,-18%,i,-1%,11µM*,u,-29%,u,-7%
CN(C)[C@@H]1CN(C(=O)Cc2cccnc2)CCC1(O)c1ccccc1 (stereo partly drawn),x,12%,x,x,x,x,x,x,x
Cc1ccc(-c2cc(-c3ccc(C)cc3)[n+](-c3ccccc3)c(-c3ccc(C)cc3)c2)cc1,u,x,x,-69%,1.3µM*,1.5µM*,9.2µM*,1.6µM*,-75%
CCCC(C)NC(=O)COC(=O)c1c(C)n(C2CC2)c2ccc(OC)cc12 (stereo not drawn),x,7%,x,x,x,x,x,x,x
N#Cc1cnn2c(C(F)F)cc(-c3ccc(F)cc3)nc12,x,21%,x,x,x,x,x,x,x
CC(=O)O[C@H]1C[C@H](O[C@H]2[C@@H](O)C[C@H](O[C@H]3[C@@H](O)C[C@H](OC4CC[C@@]5(C)C(CC[C@@H]6[C@@H]5CC[C@]5(C)[C@@H](C7=CC(=O)OC7)[C@@H](O)C[C@]65O)C4)O[C@@H]3C)O[C@@H]2C)O[C@H](C)[C@H]1O[C@@H]1O[C@H](CO)[C@@H](O)[C@H](O)[C@H]1O (stereo partly drawn),x,11%,u,x,x,x,x,x,x
C=C1C(O)[C@@H]2O[C@]3(CC[C@H](/C=C/C(C)[C@@H]4CC(C)=CC5(O[C@H](C[C@@](C)(O)C(=O)O)CCC5O)O4)O3)CC[C@H]2O[C@@H]1C(O)CC(C)[C@H]1OC2(CCCCO2)CCC1C (stereo partly drawn),0.32µM*,x,u,-71%,0.089µM*,0.021µM*,0.052µM*,0.082µM*,u
COC(=O)C1=C(c2ccc(-c3ccccc3)c(F)c2)C[C@@H]2CC[C@H]1N2C(=O)NCc1cc(C)oc1C(F)(F)F,u,u,u,-5%,1.6µM*,u,-15%,u,30%
COC(=O)C1=C(c2ccc(F)cc2OCc2ccccc2)C[C@@H]2CC[C@H]1N2C(=O)NCc1ccccc1OC,0%,0%,u,-25%,u,u,-13%,u,1%
COC(=O)C1=C(c2ccc(OC(F)(F)F)cc2)C[C@@H]2CC[C@H]1N2C(=O)N1CCC(C)CC1,u,2%,28µM*,3%,6.3µM*,16µM*,u,u,50%
CSc1ccc(C2SCC(=O)Nc3n[nH]c(C)c32)cc1 (stereo not drawn),x,-12%,x,x,x,x,x,x,x
S=C(NCCc1ccccc1)N1Cc2cc(N3CCCCC3)ccc2-n2nncc2C1,-4%,5%,i,-26%,10µM*,u,-9%,-30%,2%
COc1cc2c(c(OC)c1OC)-c1ccc(O)cc1[C@@H](NC(C)=O)CC2,-13%,-2%,u,11%,u,u,8%,0.52µM*,u
CC[C@H]1CN2CC[C@H]1C[C@@H]2CNC(=S)Nc1ccc(C)cc1Br,x,-10%[176 µM],x,x,x,x,x,x,x
CC1OC(OC2C(O)CC(OC3C(O)CC(OC4CCC5(C)C(CC[C@@H]6[C@@H]5CCC5(C)C(C7=CC(=O)OC7)CCC65O)C4)OC3C)OC2C)CC(O)C1O (stereo partly drawn),x,4%,x,x,x,x,x,x,x
COc1ccc(CN2Cc3cc(-c4cccc(F)c4)ccc3-n3nncc3C2)cc1,-2%,-14%,i,13%,11µM*,15µM*,u,u,0%
CC(=O)OC1CC2(O)[C@@H]3CCC4CC(OC5CC(O)C(OC6CC(O)C(OC7CC(O)C(O)C(C)O7)C(C)O6)C(C)O5)CCC4(C)[C@H]3CCC2(C)C1C1=CC(=O)OC1 (stereo partly drawn),x,-66%,x,x,x,x,x,x,x
CC12CCC3C(CCC4(O)CC(O)CCC34C=NO)C1(O)CCC2C1=COC(=O)C1 (stereo not drawn),u,12%,u,-43%,1µM*,12µM*,1µM*,0.29µM*,57%
Cc1ccccc1OCCNc1ccc([N+](=O)[O-])c2cccnc12,x,16%,x,x,x,x,x,x,x
COC(=O)C1=C(c2ccc(-c3ccccc3)c(F)c2)C[C@@H]2CC[C@H]1N2C(=O)NCc1ccco1,u,-14%,u,-16%,u,8.2µM*,u,u,58%
O=C1CO[C@H]2CN(Cc3ncc[nH]3)C[C@H]2N1Cc1ccccn1,x,114%[176 µM],x,x,x,x,x,x,x
